An excerpt weighted towards active compounds, which were near 1.3% of everything screened.
SARS 3CLpro inh = SARS-CoV 3CLpro protease inhibition; 290,000 compounds, 0.14% hits; recombinant SARS-CoV 3CLpro, quenched FRET peptide cleavage; inhibition, % at 6 µM; P0C6X7; in the data active means inhibition above about 12%
PrPC surface inh = cell surface PrPC inhibition, primary TR-FRET screen; 370,000 compounds, 0.43% hits; P04156; TR-FRET read-out; inhibition, % at 13.8 µM; in the data active means inhibition above about 24%; further: 0% = median of the test wells and 100% = reference compound wells
PrP 5UTR inh = suppresses PrP 5' UTR mRNA reporter expression; 340,000 compounds, 0.35% hits; cell-based PrP 5' UTR mRNA reporter, plate reader; inhibition, % (concentration not given with the values); in the data active means inhibition above about 52%; further: 0 = median of the neutral control wells
CCHF vOTU inh-1 = CCHFV vOTU protease inhibition | inhibition, % at 11.5 µM | 370,000 compounds, 0.55% hits | Pep-AMC fluorescence; further: 0% = vehicle wells with enzyme and 100% = no enzyme wells
CCHF vOTU inh-2 = confirmation of CCHF virus vOTU protease inhibitors. shares compounds with CCHF vOTU inh-1. Recombinant CCHFV vOTU, Pep-AMC fluorescence. inhibition, % at 11.5 µM. 1,900 compounds, 17% hits
The depositor's hits bear a star; · = no result shown. Unless noted, no stated cut-off is given here; in the data, active means inhibition above about 30%; inactive means the rest.

SMILES	SARS 3CLpro inh	PrPC surface inh	PrP 5UTR inh	CCHF vOTU inh-1	CCHF vOTU inh-2
CCOc1ccc(NS(=O)(=O)c2ccc(-c3cnc(C4CC4)o3)cc2)cc1	7	4	-9	30*	-16
CC(=NNc1ccc2ccccc2n1)c1ccccn1	·	10	·	-7	·
C=CCNc1nc(C(=O)OCC(=O)Nc2cc(S(C)(=O)=O)ccc2Cl)cs1	·	5	0	3	·
CC(C)(C)c1ccc(S(=O)(=O)NCc2ccc(C(=O)N3CCCC3)cc2)cc1	-1	1	-6	2	·
Cc1nn(C)c(C(=O)Nc2cccc(Nc3ccccc3)c2)c1[N+](=O)[O-]	6	-8	-9	1	·
Fc1cccc(Cc2c(-c3ccco3)nc3c(Cl)cc(C(F)(F)F)cn23)c1	·	5	·	31*	-4
O=C(C1CC(=O)N(c2ccc3c(c2)OCCO3)C1)N1CCN(S(=O)(=O)c2ccc(F)cc2)CC1 (stereo unspecified)	·	0	-32	-1	·
COc1cc(/C=C/c2ccc3c(Br)cc(Br)c(O)c3n2)ccc1O	0	-12	28	35*	-17
O=C(CCNS(=O)(=O)c1ccc(OC(F)(F)F)cc1)NCCc1c[nH]c2ccccc12	·	-5	-35	30*	-24
O=C1Cc2ccccc2C(=O)N1	·	-6	·	116*	94*
COC(=O)[C@]12C[C@H](CC(=O)NCCc3ccccc3OC)C(=O)N(Cc3ccc(Cl)cc3Cl)C1=C[C@H](C(C)(C)C)O[C@@H]2C	·	-1	·	30*	13
Cc1[nH][nH]c(=O)c1C(c1c(C)[nH][nH]c1=O)c1cn(Cc2ccccc2Cl)c2ccccc12	3	5	-47	66*	-7
O=S(=O)(Nc1cccc2ccccc12)c1cccs1	7	-1	-16	7	·
CCCCCCCCN1C(=O)[C@@H](CC(=O)NCc2ccccc2)C[C@@]2(C(=O)OC)C1=C[C@H](C(C)C)O[C@@H]2C1CC1	·	7	·	39*	12
Cc1ccc(CN2C(=O)C[C@@H](NC(=O)OCC3c4ccccc4-c4ccccc43)C/C=C\C2c2ccc(C)cc2)cc1 (stereo partly specified)	·	-5	-4	32*	-9
O=c1cc(-c2ccc(O)c(O)c2)oc2c1ccc1ccccc12	·	-1	0	34*	6
CCCCC(=O)NC(c1ccc(Cl)cc1Cl)c1ccc2cccnc2c1O (stereo unspecified)	7	7	42	-7	·
Cc1ccc(SC(C)C(=O)Nc2cccnc2)cc1 (stereo unspecified)	2	2	-11	-7	·
CCCc1cc(C(=O)N2CCN(S(=O)(=O)c3ccc(OC)c(OC)c3)CC2)cs1	4	-1	2	-1	·
CC(C)(C)S(=O)N1Cc2cc(C(=O)N3CCc4ccccc4C3)nc(-c3cccc(-c4cccnc4)c3)c2[C@@H]1CCO (stereo partly specified)	·	-6	·	37*	9
O=C(c1noc2c1CCCCC2)N1CCOCC1	4	·	-3	·	·
NC(=S)N/N=C/c1cccc(/C=N/NC(N)=S)c1	-5	-3	2	1	·
COc1ccc(OCc2cc(C(=O)NCC3CCCCO3)no2)c(Cl)c1 (stereo unspecified)	0	0	-17	-11	·
COc1ccc(Cc2nc(-c3cccs3)no2)cc1OC	-5	9	-30	31*	-11
Cn1cnc([N+](=O)[O-])c1NC(C)(C)C	0	-4	-29	5	·
SMILES	SARS 3CLpro inh	PrPC surface inh	PrP 5UTR inh	CCHF vOTU inh-1	CCHF vOTU inh-2
CC(=O)N(/N=C1\Sc2ccccc2C1=O)c1ccccc1	-2	0	-71	1	·
COc1cccc(CNC(=O)COC(=O)c2nn(C)c(=O)c3ccccc23)c1	·	-1	-15	-1	·
COc1ccccc1CCn1cnc(-c2ccc(F)cc2)c1CC(C)C	·	9	·	27	·
Cn1c(=O)[nH]c(=O)c2c1nc(NC1CCCCC1)n2Cc1ccccc1	-3	5	-22	1	·
COc1cccc(NC2=C(NCCO)C(=O)c3ccccc3C2=O)c1	-5	-18	-30	35*	-2
O=C(Nc1nc2ccccc2[nH]1)c1cccc(Br)c1	-4	6	-131	15	·
Nc1ccc2c(O)cc(S(=O)(=O)O)cc2c1	·	-20	-21	52*	-40
CCOC(=O)c1cnc2cc(-c3ccc(C)cc3)nn2c1C	·	-2	·	30*	-22
O=c1cc(C(F)(F)F)nc(SCc2cccc3ccccc23)[nH]1	9	-2	-3	31*	9
CCCCCCC/C=C(\C)[C@@H](O)[C@@H](C)C(=O)N1CCC[C@@H]1C(=O)O[C@H](C(=O)O[C@@H](C)C(=O)O)[C@@H](C)CC	·	1	·	·	·
CC(=O)N(C)c1ccc(OCC(O)Cn2c3ccc(Cl)cc3c3cc(Cl)ccc32)cc1 (stereo unspecified)	-2	4	-35	31*	-4
COc1cc(NC(C)CCCN)c2ncccc2c1Oc1ccccc1 (stereo unspecified)	0	4	-13	30*	-3
O=C1c2ccccc2-c2nnc(-c3ccc(O)cc3)cc21	-7	-7	-92	-7	·
COC(=O)c1ccccc1NC(=O)NCc1cccnc1	5	-1	-13	6	·
O=C1/C(=N\S(=O)(=O)c2cccs2)C([n+]2ccccc2)=C([O-])c2ccccc21	4	-35	-10	49*	89*
CCOc1cc(/C=N/Nc2nnc(C)n2N)ccc1OC(C)=O	-2	-4	-33	86*	-13
CC(C)CS(=O)(=O)C1=NN2C(=N)/C(=C\c3ccc(OC(=O)c4ccco4)cc3)C(=O)N=C2S1	9	-3	-7	37*	5
Cc1c(C)c2ccc(OCC(=O)NC(Cc3c[nH]c4ccc(O)cc34)C(=O)O)c(C)c2oc1=O (stereo unspecified)	3	-5	-19	6	·
O=C(COc1ccc(Br)cc1)Nc1ccc(NC(=O)c2ccccc2)cc1	6	-5	12	12	·
CCCCC[C@@H](C)N1C[C@H](COCc2ccccc2)Oc2cc(N3CCC[C@@H]3CO)ccc2S1(=O)=O	·	15	·	33*	17
Nc1ccc2nn(-c3cccc4ccccc34)nc2c1	0	4	16	60*	12
O=C1NC(Cc2ccccc2)c2nc3cc(F)c(F)cc3c(=O)n2-c2cc3ccccc3cc21 (stereo unspecified)	·	6	·	10	·
Cc1ccc(S(=O)(=O)N2[C@@H](c3ccc(C(C)(C)C)cc3)C(C(=O)O)=CC[C@H]2c2ccc3c(c2)OCO3)cc1	·	7	-6	30*	3
O=c1[nH]c(Nc2ccccc2)cc2cc(Br)ccc12	·	0	-24	101*	98*
CC1(Cc2ccc(F)cc2)C(=O)Nc2ccc(S(=O)(=O)NC3CCCCC3)cc21 (stereo unspecified)	·	22	·	44*	-6
O=C1C2C3C=CC(c4ccccc4)(C2C(=O)N1c1cccc(Cl)c1)C1C(=O)N(c2cccc(Cl)c2)C(=O)C31 (stereo unspecified)	-6	-10	-17	38*	-13
O=C1OCCN1C(=O)[C@H]1[C@H](c2ccc([N+](=O)[O-])cc2)C(c2ccccc2)=NN1c1ccccc1	·	7	-12	3	·
CCCNC(=O)COC(=O)/C=C/c1cccc(F)c1	3	7	-96	14	·
NCCCSC1=NCCCN1	0	2	-19	-8	·

Screening results from PubChem BioAssay.
